Measurements as given in PubChem BioAssay.
Active and inactive are the calls of the source.

What was measured:
Albumin (Bos taurus) = Albumin (Bos taurus) (UniProt P02769); assay: bovine serum albumin binders on microarray, profiling panel, artefact control for SMM control protein annotation, biochemical, small-molecule microarray, Alexa647 label, 635/667 nm fluorescence (AID 1118); details: BSA-A647 binding, fluorescence 635 nm, higher = more signal;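 also: score merges 667 nm emission intensity and signal-to-noise per printed compound spot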
Chain of Albumin (Bos taurus) (P02769 whole entry, looked up): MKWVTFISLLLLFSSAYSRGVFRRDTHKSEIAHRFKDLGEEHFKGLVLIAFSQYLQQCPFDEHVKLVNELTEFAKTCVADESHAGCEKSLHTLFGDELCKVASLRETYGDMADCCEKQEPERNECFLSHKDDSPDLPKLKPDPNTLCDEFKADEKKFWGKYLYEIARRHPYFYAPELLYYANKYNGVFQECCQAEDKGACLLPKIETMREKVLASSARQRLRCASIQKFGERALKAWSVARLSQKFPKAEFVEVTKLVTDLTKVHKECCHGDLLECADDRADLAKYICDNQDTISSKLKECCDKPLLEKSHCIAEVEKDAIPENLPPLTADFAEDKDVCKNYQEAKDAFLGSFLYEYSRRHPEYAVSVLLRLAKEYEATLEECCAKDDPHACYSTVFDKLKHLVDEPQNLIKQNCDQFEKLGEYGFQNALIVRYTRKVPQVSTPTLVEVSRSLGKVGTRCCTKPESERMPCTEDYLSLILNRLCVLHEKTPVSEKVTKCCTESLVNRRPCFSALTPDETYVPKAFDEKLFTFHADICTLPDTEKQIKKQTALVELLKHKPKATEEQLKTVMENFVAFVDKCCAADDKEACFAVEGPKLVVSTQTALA

[1] = small-molecule microarray binders of probe aXIP, primary screen, biochemical, NeuroSMM set, 635/667 nm fluorescence (AID 1119); details: higher = more signal, called active from +8 up or from −8 down;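 also: probe is the protein aXip251-270 applied at 1 µg/mL to compound-printed slides; binding of probe to printed compounds measured as 667 nm fluorescence plus signal to noise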
[2] = small-molecule binders of probe aNOTCH3, primary screen, biochemical, small-molecule microarray, 635/667 nm fluorescence (AID 1120); details: higher = more signal;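 also: probe is a biotin-tagged antibody raised against NOTCH3 rather than NOTCH3 protein; score merges spot fluorescence near 667 nm with spot signal to noise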
[3] = small-molecule binders of probe aNOTCH2, primary screen, biochemical, small-molecule microarray, 635/667 nm fluorescence (AID 1121); details: higher = more signal;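 also: score merges feature fluorescence read at 667 nm with its signal to noise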
[4] = biological target: Carbonic anhydrase 2 (Homo sapiens) (UniProt P00918); assay: CAII small-molecule binders, profiling panel, biochemical, small-molecule microarray, Alexa647-labelled CAII (AID 1122); details: CAII-A647 binding fluorescence, higher = more signal
[5] = COS7 lysate on small-molecule microarray, probe aHis, 635 nm (AID 1123); details: COS7 cell lysate, fluorescence, higher = more signal;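 also: z-score combines 667nm fluorescence intensity with signal-to-noise per printed compound spot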
[6] = compound binding in COS7 lysate, probe aLAP1, primary screen, cell lysate, small-molecule microarray (AID 1124); details: probe aLAP1, fluorescence, higher = more signal;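 also: lysate comes from COS7 cells expressing LAP1 and is applied at 0.3 µg/mL; score merges spot fluorescence near 667 nm with signal-to-noise over triplicate slides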
Sam68 (KHDRBS1) = assay: Sam68 small-molecule binders, primary screen, biochemical, small-molecule microarray, 635 nm fluorescence (AID 1125); details: small-molecule microarray binding, higher = more signal;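 also: score merges 667 nm channel intensity with signal to noise over triplicate slides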
[7] = test system: Chordin-like protein 2 (CHRDL2); assay: CHRDL2 small-molecule binders, primary screen, biochemical, small-molecule microarray, 635 nm fluorescence (AID 1126); details: small-molecule microarray binding, fluorescence 635 nm; higher = more signal;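 also: printed compound slides probed with Chrdl2 protein at 4 µg/mL for 1 h at 4 C; score merges 667 nm emission intensity with signal to noise over three replicate slides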
[8] = biological target: Concanavalin-A (Canavalia ensiformis) (UniProt P02866); assay: ConA small-molecule binders, primary screen, artefact control for SMM control protein annotation, biochemical, small-molecule microarray, Alexa647 label, 635 nm (AID 1127); details: ConA-A647 binding fluorescence, higher = more signal;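 also: z combines 667 nm emission intensity with signal-to-noise across three replicate slides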
Chain of Concanavalin-A (Canavalia ensiformis) (P02866 whole entry, looked up): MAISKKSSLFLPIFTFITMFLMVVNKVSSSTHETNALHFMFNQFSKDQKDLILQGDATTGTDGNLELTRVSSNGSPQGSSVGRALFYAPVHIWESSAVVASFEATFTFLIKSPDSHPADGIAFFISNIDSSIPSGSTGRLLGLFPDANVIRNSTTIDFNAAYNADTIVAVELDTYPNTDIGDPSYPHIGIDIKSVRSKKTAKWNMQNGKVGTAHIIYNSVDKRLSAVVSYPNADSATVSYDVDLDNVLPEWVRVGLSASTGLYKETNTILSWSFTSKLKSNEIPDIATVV

[9] = anti-His antibody binders, primary screen, artefact control for SMM control protein annotation, biochemical, small-molecule microarray, 635 nm fluorescence (AID 1128); details: anti-His Alexa647 antibody binding, higher = more signal;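 also: score merges feature fluorescence with signal-to-noise for each printed compound spot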
[10] = test system: Human papillomavirus type 1a E7 protein (residues 1-88); assay: HPV1a E7 small-molecule binders, primary screen, biochemical, small-molecule microarray, residues 1-88, 635 nm (AID 1129); details: small-molecule microarray binding, fluorescence 635 nm; higher = more signal
[11] = biological target: Focal adhesion kinase 1 (Homo sapiens) (UniProt Q05397); assay: small-molecule microarray binders of FAK, primary screen, biochemical, 635/667 nm fluorescence, BSA, DTT (AID 1130); details: PTK2 binding, 635 nm fluorescence, higher = more signal;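 also: composite of spot emission at 667 nm and signal to noise over triplicate slides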
Chain of Focal adhesion kinase 1 (Homo sapiens) (Q05397 whole entry, looked up): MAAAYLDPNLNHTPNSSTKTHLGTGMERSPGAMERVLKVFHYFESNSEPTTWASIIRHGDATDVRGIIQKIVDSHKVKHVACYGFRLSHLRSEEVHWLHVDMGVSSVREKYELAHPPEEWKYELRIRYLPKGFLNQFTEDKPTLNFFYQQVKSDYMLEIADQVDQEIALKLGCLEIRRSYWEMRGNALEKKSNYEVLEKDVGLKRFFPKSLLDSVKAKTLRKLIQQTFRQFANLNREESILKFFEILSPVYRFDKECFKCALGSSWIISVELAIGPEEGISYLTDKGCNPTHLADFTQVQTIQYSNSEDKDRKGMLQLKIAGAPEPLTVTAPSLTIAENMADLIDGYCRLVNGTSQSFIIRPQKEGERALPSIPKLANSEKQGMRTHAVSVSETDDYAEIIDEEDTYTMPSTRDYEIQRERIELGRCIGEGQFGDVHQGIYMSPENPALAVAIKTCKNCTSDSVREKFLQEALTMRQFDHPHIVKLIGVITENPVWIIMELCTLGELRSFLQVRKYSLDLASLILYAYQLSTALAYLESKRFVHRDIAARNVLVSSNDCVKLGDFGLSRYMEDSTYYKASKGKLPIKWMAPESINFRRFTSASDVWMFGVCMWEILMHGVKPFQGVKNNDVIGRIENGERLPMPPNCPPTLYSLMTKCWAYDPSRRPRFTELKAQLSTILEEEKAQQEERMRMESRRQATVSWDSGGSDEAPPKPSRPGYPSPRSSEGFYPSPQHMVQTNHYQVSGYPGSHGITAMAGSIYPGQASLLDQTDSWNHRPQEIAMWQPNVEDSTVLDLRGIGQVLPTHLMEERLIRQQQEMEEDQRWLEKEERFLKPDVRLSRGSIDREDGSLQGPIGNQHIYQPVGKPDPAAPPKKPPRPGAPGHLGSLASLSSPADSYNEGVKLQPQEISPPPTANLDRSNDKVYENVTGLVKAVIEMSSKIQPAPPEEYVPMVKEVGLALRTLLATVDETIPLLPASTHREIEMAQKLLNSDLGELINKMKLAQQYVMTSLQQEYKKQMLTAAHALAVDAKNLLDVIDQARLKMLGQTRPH

[12] = test system: Fibrinogen (Alexa647-labelled); assay: fibrinogen binders on compound microarrays, profiling panel, artefact control for SMM control-protein annotation, biochemical, small-molecule microarray, 635/667 nm fluorescence (AID 1131); details: fibrinogen-A647 binding fluorescence, higher = more signal;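 also: z-score merges 667 nm fluorescence with per-spot signal-to-noise over triplicate slides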
[13] = biological target: Follistatin (Homo sapiens) (UniProt P19883); assay: follistatin binders on small-molecule microarrays, primary screen, biochemical, small-molecule microarray, 635/667 nm fluorescence (AID 1132); details: FST binding, 635 nm fluorescence, higher = more signal
Chain of Follistatin (Homo sapiens) (P19883 whole entry, looked up): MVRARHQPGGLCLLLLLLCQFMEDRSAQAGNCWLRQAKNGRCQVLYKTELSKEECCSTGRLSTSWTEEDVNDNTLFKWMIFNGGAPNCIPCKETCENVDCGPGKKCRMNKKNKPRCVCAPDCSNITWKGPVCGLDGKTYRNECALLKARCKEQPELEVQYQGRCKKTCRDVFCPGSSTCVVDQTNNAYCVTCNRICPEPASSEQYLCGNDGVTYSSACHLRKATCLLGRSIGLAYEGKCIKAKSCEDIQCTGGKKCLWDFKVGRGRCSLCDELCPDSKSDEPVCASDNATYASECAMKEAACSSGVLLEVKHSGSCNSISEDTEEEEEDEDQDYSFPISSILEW

[14] = biological target: Fibroblast growth factor 2 (Homo sapiens) (UniProt P09038); assay: FGF2 binders on small-molecule microarrays, primary screen, biochemical, small-molecule microarray, 635/667 nm fluorescence (AID 1133); details: small-molecule microarray binding, FGF2, fluorescence 635/667; higher = more signal
Chain of Fibroblast growth factor 2 (Homo sapiens) (P09038 whole entry, looked up): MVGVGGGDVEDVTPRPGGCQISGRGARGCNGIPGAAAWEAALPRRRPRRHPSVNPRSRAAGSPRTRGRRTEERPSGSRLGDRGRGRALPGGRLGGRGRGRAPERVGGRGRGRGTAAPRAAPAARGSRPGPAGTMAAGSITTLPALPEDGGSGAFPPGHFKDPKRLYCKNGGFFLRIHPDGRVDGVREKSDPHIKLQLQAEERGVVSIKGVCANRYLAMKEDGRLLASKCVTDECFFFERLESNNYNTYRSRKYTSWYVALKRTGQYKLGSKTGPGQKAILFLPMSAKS

[15] = mitochondrial membrane potential change in A549 cells, profiling panel, cell-based, JC-1 fluorescence, basal, 24 h, 100 nL (AID 1138); details: higher = more signal;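 also: A549 lung adenocarcinoma cells under basal conditions with no added stimulus; test concentration not given here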
Lefty1 = Lefty1 binders on small-molecule microarrays, primary screen, biochemical, small-molecule microarray, 635/667 nm fluorescence (AID 1139); details: small-molecule microarray binding, fluorescence 635/667; higher = more signal
[16] = test system: wheat germ agglutinin (Triticum aestivum), Alexa647-labelled; assay: wheat germ agglutinin binders on compound microarrays, profiling panel, artefact control for SMM control-protein annotation, biochemical, small-molecule microarray, 635/667 nm fluorescence (AID 1140); details: WGA-A647 binding, 635 nm fluorescence, higher = more signal;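 also: score merges 667 nm feature emission with signal to noise over triplicate slides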
[17] = biological target: Luciferin 4-monooxygenase (Photinus pyralis) (UniProt P08659); assay: firefly luciferase enzyme inhibitors, primary screen, biochemical, luminescence, purified enzyme, 2006 set (AID 1141); details: SteadyGlo luminescence, 30 min, higher = more signal, called active from +8 up or from −8 down;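 also: cell-free assay with purified firefly luciferase at 100 ng per well in PBS; test concentration not given here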
Chain of Luciferin 4-monooxygenase (Photinus pyralis) (P08659 whole entry, looked up): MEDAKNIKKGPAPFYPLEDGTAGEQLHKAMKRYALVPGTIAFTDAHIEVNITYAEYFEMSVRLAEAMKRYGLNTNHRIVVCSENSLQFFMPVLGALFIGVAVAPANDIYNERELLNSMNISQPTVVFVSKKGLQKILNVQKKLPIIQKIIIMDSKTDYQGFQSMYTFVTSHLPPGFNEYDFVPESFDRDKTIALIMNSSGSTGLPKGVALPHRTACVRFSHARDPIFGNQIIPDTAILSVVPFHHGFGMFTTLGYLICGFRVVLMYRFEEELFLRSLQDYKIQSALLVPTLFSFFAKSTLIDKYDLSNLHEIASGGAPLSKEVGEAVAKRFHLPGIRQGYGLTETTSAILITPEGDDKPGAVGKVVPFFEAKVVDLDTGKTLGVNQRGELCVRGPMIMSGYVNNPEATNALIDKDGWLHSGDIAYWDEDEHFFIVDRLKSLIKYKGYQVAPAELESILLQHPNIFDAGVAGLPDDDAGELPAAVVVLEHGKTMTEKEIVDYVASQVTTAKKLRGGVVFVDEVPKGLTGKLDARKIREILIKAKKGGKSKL

Compound | composite z-score (Albumin (Bos taurus)) | composite Z-score [1] | composite z-score [2] | composite z-score [3] | composite z-score [4] | composite z-score [5] | composite z-score [6] | composite z-score (Sam68 (KHDRBS1)) | composite z-score [7] | composite z-score [8] | composite z-score [9] | composite z-score [10] | composite z-score [11] | composite z-score [12] | composite z-score [13] | composite z-score [14] | z-score [15] | composite z-score (Lefty1) | composite z-score [16] | z-score [17]
O=C(NCc1ccccc1)[C@]1(Cc2ccccc2)N=C(c2ccc(OCCCO)cc2)O[C@@H]1c1ccccc1 | 0.895 | 0.638 (inactive) | 0.062 | -0.0519 | 0.604 | 1.32 | 0.225 | 0.938 | -0.243 | 0.418 | 2.31 | 1.2 | 0.121 | 0.817 | -0.0037 | -0.0759 | 2 | -0.501 | 0.648 | -0.794 (inactive)
CC(C)CCC[C@@H](C)[C@H]1CC[C@@]2(C)C3=C(CC[C@]12C)[C@@]1(C)CC[C@H](OC(=O)C(C)(C)C)C(C)(C)C1CC3 (stereo not given in full) | -0.0648 | -0.598 (inactive) | -0.0396 | -0.191 | -0.0485 | 1.25 | -0.0838 | 0.657 | 0.547 | 0.632 | 0.43 | 0.586 | 0.0226 | 0.551 | 0.828 | 0.232 | 0.4 | 0.543 | 0.0969 | 0.159 (inactive)
COc1ccc([Si](C)(C)[C@H]2[C@H](CCO)O[C@@]3(C(=O)N(Cc4cccc(N5CCOC5=O)c4)c4ccccc43)[C@@H]2C)cc1 | 0.688 | 0.207 (inactive) | 0.0203 | -0.0942 | 0.281 | 1.04 | -0.15 | 0.996 | -0.0894 | 1.1 | 0.56 | 1.13 | 0.413 | 0.708 | 0.433 | 0.203 | 0.00631 | 0.729 | 0.63 | -0.0833 (inactive)
COC(=O)[C@@]1(Cc2ccccc2)[C@H]2c3cc(C(=O)N4CCCC4)n(Cc4ccc(OC(F)(F)F)cc4)c3C[C@H]2CN1C(=O)c1ccccc1 | 0.963 | -0.56 (inactive) | 0.772 | 0.509 | 0.461 | 2.44 | 0.498 | 1.31 | -0.488 | 1.16 | 1.52 | 1.24 | 0.653 | 0.892 | 0.575 | -0.65 | 0.989 | -0.577 | 1.16 | 1 (inactive)
[N-]=[N+]=NCc1ccccc1C[C@]1(C(=O)NCCN2CCOCC2)COC(c2ccc(OCCCO)cc2)=N1 | 0.854 | 0.689 (inactive) | 0.116 | -0.106 | 0.353 | 2.31 | 1.47 | 1.29 | -0.519 | 0.0927 | 0.293 | 1.24 | 0.815 | 1.02 | 0.953 | 0.152 | 1.88 | 0.346 | 0.783 | -0.851 (inactive)
[N-]=[N+]=NCc1ccccc1C[C@]1(C(=O)NCCN2CCOCC2)N=C(c2ccc(OCCCO)cc2)O[C@H]1c1ccccc1 | 0.528 | 0.356 (inactive) | 0.408 | -0.126 | 0.668 | 1.78 | 0.488 | 1.3 | -1.03 | 0.885 | 0.478 | 1.22 | 0.378 | 1.01 | 1.39 | 0.473 | 1.02 | 0.649 | 0.556 | 0.375 (inactive)
[N-]=[N+]=NCc1ccccc1[C@H]1OC(c2ccc(OCCCO)cc2)=N[C@@]1(Cc1ccccc1N=[N+]=[N-])C(=O)NCCN1CCOCC1 | 0.701 | -0.514 (inactive) | 0.416 | 0.105 | 0.751 | 2.32 | -0.0777 | 1.29 | 0.263 | 1.14 | 2.01 | 1.27 | 0.387 | 0.981 | 1.27 | 0.939 | 1.57 | 0.631 | 1.2 | -2.69 (inactive)
C=CC[C@]1(C(=O)NCC(O)CO)N=C(c2ccc(OCCCO)cc2)O[C@H]1c1ccccc1N=[N+]=[N-] (stereo not given in full) | 0.933 | 0.171 (inactive) | 0.0876 | 0.132 | 0.766 | 2.78 | 1.41 | 0.645 | -0.451 | -0.0308 | 2.28 | 0.653 | 0.302 | 0.66 | 1.1 | 0.264 | -0.152 | -0.661 | 0.986 | -6.91 (inactive)
CC(C)(C)OC(=O)CC[C@@]1(C(=O)N2CCCCC2)N=C(c2ccc(OCCCO)cc2)O[C@@H]1c1ccccc1CN=[N+]=[N-] | 1.03 | 0.18 (inactive) | 0.359 | 0.13 | 0.597 | 2.99 | 0.639 | 1.29 | -0.813 | 1.18 | 3.24 | 1.21 | 1.26 | 1.03 | 1.04 | 0.0627 | 1.58 | 0.0215 | 1.35 | -0.931 (inactive)
CCCCC=C[C@@H](NC(=O)CCc1ccccc1)c1ccccc1 | 0.585 | 1.46 (inactive) | 0.23 | 0.0409 | 0.689 | 2.37 | 0.785 | 1.2 | 0.0782 | 1.12 | 0.838 | 1.2 | 0.507 | 0.939 | 0.361 | 0.362 | -2.3 | -0.0782 | 1.07 | 1.08 (inactive)
CC(C)CCC[C@@H](C)[C@H]1CC[C@@]2(C)C3=C(CC[C@]12C)[C@@]1(C)CC[C@H](OC(=O)c2ccc(N)cc2)C(C)(C)C1CC3 (stereo not given in full) | 0.0881 | -0.196 (inactive) | 0.0406 | -0.207 | 0.0778 | -0.221 | -0.252 | 0.401 | 0.456 | 0.462 | 0.467 | 0.398 | 0.108 | 0.483 | 0.552 | 0.612 | 1.32 | 0.552 | 0.0599 | -1.43 (inactive)
